# Experimental data from PubChem BioAssay (NCATS).
# “And” between values parts separate entries of the source, which are not always exact repeats. Identical values can stand only once. Records with an inconclusive call do not appear. Where a call stands in place of a potency, no number is given. A structure can be active in one record and inactive in another. The source made the active and inactive calls. Calls come from the whole dose curve; as a rule, active = well fitted curve in the direction sought with a large enough effect; inconclusive = small, poorly fitted or top-dose-only effect, or another doubt; inactive = no such curve, though single readings can be large; an effect the other way counts as inactive or inconclusive.
# Assays:
# [1] = Viability qHTS for spleen associated tyrosine kinase inhibitor (SYKi) naive MV4-11 cells (AID 1963823); note: nearly all actives have a fitted effect of over 40% in size
# Method in brief: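 Luminescence from CellTiter-Glo, developed 10 min at room temperature, gave viability of MV4-11 cells never exposed to SYK inhibitor. Cells (500/well) had been incubated with compounds for 72 hr under standard culture conditions.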
# [2] = Viability qHTS for spleen associated tyrosine kinase inhibitor (SYKi) drug resistant MV4-11 cells (AID 1963824); note: nearly all actives have a fitted effect of over 35% in size
# Method in brief: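 SYK-inhibitor-resistant MV4-11 AML cells were seeded at 500 per well onto compound and cultured 72 hours (37 °C, 5% CO2). CellTiter-Glo was then added, and after 10 min at room temperature, luminescence gave viability.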
# [3] = Quantitative highthroughput screen to assess conditional lethalithy of NOMO1 cells grown in RPMI1640 with untreated serum (RPMI+s) (AID 1963876); note: nearly all actives have a fitted effect of over 35% in size
# Method in brief: (§1)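 Each medium arm—HPLM with 10% dialyzed FBS, or RPMI1640 with 5 mM glucose and 10% untreated or dialyzed FBS—was screened against an 11-point, 3-fold compound titration for 48 h at 37 °C, with CellTiter-Glo luminescence as endpoint.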
# [4] = Quantitative highthroughput screen to assess conditional lethalithy of NOMO1 cells grown in RPMI1640 with dialyzed fetal bovine serum (RPMI+ds) (AID 1963877); note: nearly all actives have a fitted effect of over 30% in size; for Viability: series mostly up to about 46 µM
# Method in brief: as §1
# [5] = Quantitative highthroughput screen to assess conditional lethalithy of NOMO1 cells grown in Human Plasma-Like Medium with dialyzed fetal bovine serum (HPLM+ds) (AID 1963878); note: nearly all actives have a fitted effect of over 35% in size
# Method in brief: as §1
# [6] = Quantitative highthroughput screen to assess conditional lethalithy of P12 Ichikawa cells grown in Human Plasma-Like Medium with dialyzed fetal bovine serum (HPLM+ds) (AID 1963879); conditions: Potency: viability; note: nearly all actives have a fitted effect of over 35% in size; for Viability: series mostly up to about 46 µM
# Method in brief: as §1
# [7] = Quantitative highthroughput screen to assess conditional lethalithy of P12 Ichikawa cells grown in RPMI1640 with untreated serum (RPMI+s) (AID 1963881); conditions: Potency: viability; note: nearly all actives have a fitted effect of over 35% in size; for Viability: series mostly up to about 46 µM
# Method in brief: as §1
# [8] = Quantitative highthroughput screen to assess conditional lethalithy of SEM cells grown in Human Plasma-Like Medium with dialyzed fetal bovine serum (HPLM+ds) (AID 1963882); note: nearly all actives have a fitted effect of over 35% in size; for Viability: series mostly up to about 46 µM
# Method in brief: as §1
# [9] = Quantitative highthroughput screen to assess conditional lethalithy of SEM cells grown in RPMI1640 with unreated serum (RPMI+s) (AID 1963883); note: nearly all actives have a fitted effect of over 35% in size
# Method in brief: as §1
# [10] = Quantitative highthroughput screen to assess conditional lethalithy of SEM cells grown in RPMI1640 with dialyzed fetal bovine serum (RPMI+ds) (AID 1963884); note: nearly all actives have a fitted effect of over 35% in size; for Viability: series mostly up to about 46 µM
# Method in brief: as §1
# [11] = Cellular viability qHTS for adrenocortical cancer (ACC) cell line SW-13 (AID 1963989); conditions: SW-13 ACC cells viability, CellTiter-Glo, 48 h; activity (max response): stronger effect = lower value; note: nearly all actives have a fitted effect of over 65% in size;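 for activity (max response): cells grown in serum-free medium with ITS supplement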
# Method in brief: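 SW-13 cells in ITS-supplemented serum-free DMEM were plated overnight, then exposed for 48 h at 37C to compound titrations (up to 46 uM final). Viability was read by CellTiter-Glo luminescence; four-parameter logistic fits gave IC50 and efficacy.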
# [12] = Cellular viability qHTS for adrenocortical cancer (ACC) cell line NCI-H295R (AID 1963990); note: nearly all actives have a fitted effect of over 60% in size
# Method in brief: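 Luminescent ATP read-out (CellTiter-Glo, 20 min RT) after 48 h drug exposure of NCI-H295R cells; a titration up to 46 uM final. Data normalized to doxorubicin (100% inhibition) and DMSO (0%); 4-parameter fit gives IC50, max response.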
# [13] = Quantitative highthroughput screen to assess conditional lethalithy of P12 Ichikawa cells grown in RPMI1640 with dialyzed fetal bovine serum (RPMI+ds) (AID 1963880); conditions: Potency: P12-Ichikawa viability; note: nearly all actives have a fitted effect of over 35% in size
# Method in brief: as §1
# Potency is the fitted concentration of half-maximal effect.
SMILES,Potency [1],Potency [2],Potency [3],Potency [4],Potency [5],Potency [6],Potency [7],Potency [8],Potency [9],Potency [10],activity (max response) [11],Potency [12],viability (% of control) [1],"viability, % of control [2]",Potency [13],Potency [11]
O=C(c1cncc(Br)c1)N1CCC(N2CCCC2)CC1,inactive,inactive,inactive,inactive,inactive,inactive,inactive,inactive,inactive,inactive,1.51% (inactive),inactive,,,,
CN[C@@H](C)[C@H]1[C@H](O)C[C@@]2(C)[C@@H]3CC[C@H]4C(C)(C)[C@@H](NC)CC[C@@]45C[C@@]35CC[C@]12C,,,inactive,inactive,inactive,inactive,inactive,,inactive,inactive,-3.37% (inactive),,79.2% [at 9.25 µM] (inactive),80.2% [at 9.25 µM] (inactive),,
CN1CCC(=C2c3ccccc3CC(=O)c3sccc32)CC1,26.3 µM (active),23.7 µM (active) and 20.9 µM (active),inactive,inactive,inactive,inactive,inactive,inactive,inactive,inactive,-6.42% (inactive) and -1.59% (inactive),inactive,,,,
COc1ccc2nc3cc(Cl)ccc3c(Nc3cc(CN4CCCC4)c(O)c(CN4CCCC4)c3)c2n1,0.742 µM (active),1.05 µM (active),inactive,inactive,inactive,inactive,,16.6 µM (active),,,,,,,inactive,12.6 µM (active)
Cc1ncc([N+](=O)[O-])n1CC(C)O (stereo unspecified),inactive,inactive,inactive,inactive,inactive,inactive,,,,,-11% (inactive),inactive,,,inactive,
COC(=O)[C@H](CCCN=C(N)N)NS(=O)(=O)c1ccc(C)cc1,inactive,inactive,inactive,inactive,6.62 µM (active),inactive,inactive,,,,6.08% (inactive),inactive,,,,
CCn1c(-c2nonc2N)nc2cncc(CNC3CCNCC3)c21,2.91 µM (active) and 2.95 µM (active),7.31 µM (active) and 5.25 µM (active),9.35 µM (active),18.7 µM (active),3.72 µM (active),6.62 µM (active),,,2.35 µM (active),10.5 µM (active),,,,,18.7 µM (active),
C=C(C)[C@@H]1CC[C@]2(C)CC[C@]3(C)[C@H](CC[C@@H]4[C@@]5(C)CC[C@H](O)C(C)(C)[C@H]5CC[C@]43C)[C@@H]12,inactive,inactive,inactive,inactive,inactive,inactive,inactive,inactive,inactive,inactive,4.74% (inactive),inactive,,,,
Cc1nc(C(=O)NCC(=O)O)c(O)c2ccc(Oc3ccccc3)cc12,inactive,inactive,inactive,inactive,inactive,inactive,,inactive,inactive,inactive,,,,,inactive,
N#Cc1cc(NC(=O)Nc2nnc(-c3ccncc3)s2)ccc1-c1cn[nH]c1,inactive,inactive,inactive,inactive,inactive,inactive,inactive,inactive,inactive,inactive,,inactive,,,,
OCc1ccc(-c2ccc(-c3ccc(CO)s3)o2)s1,1.18 µM (active),0.833 µM (active),inactive,inactive,inactive,inactive,inactive,inactive,inactive,inactive,-9.77% (inactive),28.2 µM (active),,,,
Cc1cc(O)c2c(c1)C(=O)c1cccc(O)c1C2=O,inactive,inactive,inactive,inactive,20.9 µM (active),18.7 µM (active),inactive,,,,-6.49% (inactive),inactive,,,,
Cc1ccc(CN2CCNCC2)cc1NC(=O)CNc1ccc(F)c(F)c1,inactive,inactive,inactive,inactive,inactive,inactive,inactive,inactive,,inactive,11.8% (inactive),inactive,,,,
OCCC#Cc1nc(-c2ccc(F)cc2)c(-c2ccncc2)n1CCCc1ccccc1,20.6 µM (active),10.3 µM (active) and 11.8 µM (active),inactive,inactive,inactive,inactive,,inactive,inactive,18.7 µM (active),,,,,inactive,
CC(C)(N)c1ccc(-c2nc3ccccc3nc2-c2ccccc2)cc1,9.2 µM (active),14.8 µM (active),0.0743 µM (active),0.0833 µM (active),0.0235 µM (active),0.0235 µM (active),0.0935 µM (active),,0.0148 µM (active),0.0332 µM (active),-5.56% (inactive),,,,,
C[C@@H](N)C1CCC(C(=O)Nc2ccncc2)CC1 (stereo partly specified),inactive,inactive,inactive,inactive,inactive,inactive,,inactive,inactive,inactive,-5.19% (inactive),inactive,,,inactive,

SMILES,Potency [1],Potency [2],Potency [3],Potency [4],Potency [5],Potency [6],Potency [7],Potency [8],Potency [9],Potency [10],activity (max response) [11],Potency [12],viability (% of control) [1],"viability, % of control [2]",Potency [13],Potency [11]
CC(C)OC(=O)C1=CN(C(=O)c2ccc(F)c(F)c2)CC(C)(C)c2c1[nH]c1ccccc21,8.33 µM (active),13.2 µM (active),inactive,inactive,inactive,inactive,inactive,inactive,inactive,inactive,-5.24% (inactive),inactive,,,,
Cc1cc(-c2ncc(CC(=O)Nc3ccc(-c4cnccn4)cn3)cc2C)ccn1,5.25 µM (active),2.06 µM (active),inactive,inactive,inactive,inactive,,inactive,inactive,inactive,-24.1% (inactive),,,,inactive,
Cn1cc(-c2ccncc2)c(-c2ccc(OCc3ccc4ccccc4n3)cc2)n1,4.11 µM (active),7.42 µM (active),inactive,inactive,inactive,14.8 µM (active),,inactive,inactive,,,,,,8.33 µM (active),
CN(C)c1ccc(C(=C2C=CC(=[N+](C)C)C=C2)c2ccc(N(C)C)cc2)cc1,0.332 µM (active),0.372 µM (active),0.148 µM (active),0.132 µM (active),0.118 µM (active),0.264 µM (active),,0.118 µM (active),0.105 µM (active),0.0935 µM (active),,,,,0.132 µM (active),651 nM (active) and 1.58 µM (active)
O=c1cc(N2CCOCC2)oc2c(-c3cccc4c3sc3ccccc34)cccc12,1.48 µM (active),1.86 µM (active),inactive,inactive,inactive,inactive,,,,,,12.6 µM (active),,,inactive,25.1 µM (active)
Cc1ccc(F)c(NC(=O)Nc2ccc(-c3cccc4[nH]nc(N)c34)cc2)c1,0.0166 µM (active),0.0231 µM (active),inactive,inactive,inactive,,inactive,,10.5 µM (active),5.9 µM (active),,15.8 µM (active),,,inactive,22.4 µM (active)
CC(C)Oc1cc(Nc2nc(N[C@@H](C)c3ccc(F)cn3)ncc2Cl)[nH]n1,0.058 µM (active),372 nM (active) and 46.1 nM (active),0.935 µM (active),0.833 µM (active),inactive,0.833 µM (active),,,0.526 µM (active),0.332 µM (active),-7.04% (inactive),,,,,
COc1ccc(-c2oc3c(CC=C(C)C)c(O)cc(O)c3c(=O)c2O)cc1,8.33 µM (active),13.2 µM (active),inactive,inactive,inactive,,,inactive,inactive,inactive,-11% (inactive),inactive,,,inactive,
CCOC(=O)c1ccc(C#Cc2ccc3c(c2)C(C)(C)CCS3)nc1,5.25 µM (active),3.76 µM (active),inactive,inactive,inactive,,inactive,inactive,,inactive,-8.69% (inactive),inactive,,,inactive,
CC#C[C@]1(O)CC[C@H]2[C@@H]3CCC4=CC(=O)CCC4=C3[C@@H](c3ccc(N(C)C)cc3)C[C@@]21C,18.6 µM (active),21.1 µM (active) and 16.6 µM (active),6.62 µM (active),7.43 µM (active),8.33 µM (active),9.35 µM (active),,,,,,20.6 µM (active) and 25.1 µM (active),,,,
CNC(=O)c1ccc2cc(C3(O)CCn4cncc43)ccc2c1 (stereo unspecified),inactive,inactive,inactive,inactive,inactive,,inactive,inactive,inactive,inactive,-3.07% (inactive),inactive,,,inactive,
C[C@H]1COC2=C1C(=O)C(=O)c1c2ccc2c1CCCC2(C)C,5.9 µM (active),5.25 µM (active),inactive,inactive,inactive,,inactive,,2.35 µM (active),,-2.17% (inactive),,,,inactive,
O=c1c(O)c(-c2ccc(O)c(O)c2)oc2cc(O)cc(O)c12,23.7 µM (active) and inactive,inactive and 16.4 µM (active),inactive,inactive,inactive,,inactive,inactive,,,-23.2% (inactive) and 14.3% (inactive),inactive,,,,
Cc1cnc(Nc2ccc(CN3CCOCC3)cc2)nc1Nc1cccc(S(=O)(=O)NC(C)(C)C)c1,0.164 µM (active),372 nM (active) and 326 nM (active),4.18 µM (active),4.69 µM (active),4.69 µM (active),,4.18 µM (active),0.743 µM (active),0.469 µM (active),,,4.47 µM (active),,,4.18 µM (active),15.8 µM (active)
O=c1cc(CN2CCOCC2)occ1OCCCCCSc1ccnc2cc(C(F)(F)F)ccc12,11.8 µM (active),9.34 µM (active),inactive,inactive,inactive,,,inactive,inactive,inactive,,,,,,15.8 µM (active)
Cc1ccn(-c2ccc(-c3ncco3)cc2)c(=O)c1-c1ccc2nc(N)ncc2c1,1.64 µM (active),2.31 µM (active),inactive,inactive,inactive,inactive,,,,1.87 µM (active),,inactive,,,,
